Results reported in PubChem BioAssay AID1159580 (chemical genetic matrix, 2015).
Hit rate of the full screen: of about 5,500 compounds, about 2,000 (36%) were called active. Inconclusive results (about 18%) are left out. No stated cut-off is given here; in the data, active means normalized growth mostly below about 0.91 (no sharp cut-off); inconclusive means no clear call, values can overlap the other calls; inactive means mostly above about 0.92. The list shows a part of the results.

Assay: chemical genetic growth profiling, strain panel (AID 1159580);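 further: tested at 20 µM; growth read once vehicle control cultures reached saturation at 30 °C; 1 = growth at the plate median or of vehicle wells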
Conditions: growth OD

Measured: normalized growth

CC(C)=CCC[C@](C)(O)C1CC=C(C)CC1 (some centres not stated)
inactive: S. cerevisiae deletion strains, locus YJR043C, strain POL32, stronger effect = lower value 1.01 | S. cerevisiae deletion strains, locus YJR066W, strain TOR1, stronger effect = lower value 0.953 | S. cerevisiae deletion strains, locus YKL009W, strain mrt4, stronger effect = lower value 0.962 | S. cerevisiae deletion strains, locus YKL068W, stronger effect = lower value 1.01 | S. cerevisiae deletion strains, locus YKL085W, strain MDH1 (second series), stronger effect = lower value 0.991 | S. cerevisiae deletion strains, locus YKL085W, strain MDH1, stronger effect = lower value 0.991 | S. cerevisiae deletion strains, locus YKL160W, strain elf1, stronger effect = lower value 1 | S. cerevisiae deletion strains, locus YKR001C, strain vps1, stronger effect = lower value 0.902 | S. cerevisiae deletion strains, locus YKR026C, strain gcn3, stronger effect = lower value 0.976 | S. cerevisiae deletion strains, locus YKR091W, strain srl3, stronger effect = lower value 0.98 | S. cerevisiae deletion strains, locus YLL001W, strain dnm1, stronger effect = lower value 0.992 | S. cerevisiae deletion strains, locus YLL026W, stronger effect = lower value 0.992 | S. cerevisiae deletion strains, locus YLL041C, strain sdh2, stronger effect = lower value 0.997 | S. cerevisiae deletion strains, locus YLR027C, strain aat2, stronger effect = lower value 0.969 | S. cerevisiae deletion strains, locus YLR039C, strain RIC1, stronger effect = lower value 0.964 | S. cerevisiae deletion strains, locus YLR058C, strain SHM2, stronger effect = lower value 1.03 | S. cerevisiae deletion strains, locus YLR102C, strain apc9, stronger effect = lower value 0.986 | S. cerevisiae deletion strains, locus YLR113W, strain HOG1, stronger effect = lower value 1.02 | S. cerevisiae deletion strains, locus YLR221C, strain rsa3, stronger effect = lower value 0.982 | S. cerevisiae deletion strains, locus YLR258W, strain gsy2, stronger effect = lower value 0.978 | S. cerevisiae deletion strains, locus YLR262C, strain YPT6 (second series), stronger effect = lower value 0.998 | S. cerevisiae deletion strains, locus YLR262C, strain YPT6, stronger effect = lower value 0.966 | S. cerevisiae deletion strains, locus YLR268W, strain sec22, stronger effect = lower value 0.991 | S. cerevisiae deletion strains, locus YLR320W, strain mms22, stronger effect = lower value 0.984 | S. cerevisiae deletion strains, locus YLR330W, strain CHS5, stronger effect = lower value 1.02 | S. cerevisiae deletion strains, locus YLR342W, strain FKS1 (second series), stronger effect = lower value 0.995 | S. cerevisiae deletion strains, locus YLR342W, strain FKS1, stronger effect = lower value 0.98 | S. cerevisiae deletion strains, locus YLR357W, strain rsc2, stronger effect = lower value 0.944 | S. cerevisiae deletion strains, locus YLR370C, strain arc18, stronger effect = lower value 0.96 | S. cerevisiae deletion strains, locus YLR371W, strain rom2, stronger effect = lower value 1 | S. cerevisiae deletion strains, locus YLR384C, strain iki3, stronger effect = lower value 0.971 | S. cerevisiae deletion strains, locus YLR418C, strain cdc73, stronger effect = lower value 0.982 | S. cerevisiae deletion strains, locus YML016C, strain PPZ1, stronger effect = lower value 1.01 | S. cerevisiae deletion strains, locus YML032C, strain rad52, stronger effect = lower value 0.992 | S. cerevisiae deletion strains, locus YML120C, strain ndi1, stronger effect = lower value 0.988 | S. cerevisiae deletion strains, locus YML124C, strain tub3, stronger effect = lower value 1 | S. cerevisiae deletion strains, locus YMR058W, strain fet3, stronger effect = lower value 0.97 | S. cerevisiae deletion strains, locus YMR078C, strain ctf18, stronger effect = lower value 0.976 | S. cerevisiae deletion strains, locus YMR125W, strain sto1, stronger effect = lower value 0.967 | S. cerevisiae deletion strains, locus YMR129W, stronger effect = lower value 0.992 | S. cerevisiae deletion strains, locus YMR205C, strain PFK2, stronger effect = lower value 0.983 | S. cerevisiae deletion strains, locus YMR223W, strain ubp8, stronger effect = lower value 0.991 | S. cerevisiae deletion strains, locus YMR231W, strain pep5, stronger effect = lower value 0.965 | S. cerevisiae deletion strains, locus YMR307W, strain GAS1, stronger effect = lower value 1.13 | S. cerevisiae deletion strains, locus YNL067W, strain RPL9B, stronger effect = lower value 1.01 | S. cerevisiae deletion strains, locus YNL071W, strain lat1, stronger effect = lower value 0.98 | S. cerevisiae deletion strains, locus YNL153C, strain GIM3, stronger effect = lower value 1.01 | S. cerevisiae deletion strains, locus YNL183C, strain NPR1, stronger effect = lower value 0.954 | S. cerevisiae deletion strains, locus YNL209W, strain ssb2, stronger effect = lower value 0.98 | S. cerevisiae deletion strains, locus YNL233W, strain BNI4, stronger effect = lower value 1.04 | S. cerevisiae deletion strains, locus YNL248C, strain rpa49, stronger effect = lower value 0.978 | S. cerevisiae deletion strains, locus YNL250W, strain rad50, stronger effect = lower value 1 | S. cerevisiae deletion strains, locus YNL271C, strain bni1, stronger effect = lower value 0.988 | S. cerevisiae deletion strains, locus YNL298W, strain CLA4, stronger effect = lower value 1.01 | S. cerevisiae deletion strains, locus YNL307C, strain MCK1, stronger effect = lower value 0.983 | S. cerevisiae deletion strains, locus YNL322C, strain KRE1 (second series), stronger effect = lower value 0.982 | S. cerevisiae deletion strains, locus YNR049C, strain mso1, stronger effect = lower value 0.979 | S. cerevisiae deletion strains, locus YNR052C, strain pop2, stronger effect = lower value 0.994 | S. cerevisiae deletion strains, locus YOL012C, strain htz1 1.39 | S. cerevisiae deletion strains, locus YOL147C, strain pex11, stronger effect = lower value 0.981 | S. cerevisiae deletion strains, locus YOR001W, strain rrp6, stronger effect = lower value 0.975 | S. cerevisiae deletion strains, locus YOR061W, strain CKA2, stronger effect = lower value 1.03 | S. cerevisiae deletion strains, locus YOR069W, strain VPS5, stronger effect = lower value 1.02 | S. cerevisiae deletion strains, locus YOR070C, strain gyp1, stronger effect = lower value 1.02 | S. cerevisiae deletion strains, locus YOR080W, strain dia2, stronger effect = lower value 0.979 | S. cerevisiae deletion strains, locus YOR083W, strain WHI5, stronger effect = lower value 0.987 | S. cerevisiae deletion strains, locus YOR106W, strain vam3, stronger effect = lower value 0.947 | S. cerevisiae deletion strains, locus YOR136W, strain idh2, stronger effect = lower value 0.992 | S. cerevisiae deletion strains, locus YOR144C, strain elg1, stronger effect = lower value 0.989 | S. cerevisiae deletion strains, locus YOR184W, strain ser1, stronger effect = lower value 0.994 | S. cerevisiae deletion strains, locus YOR231W, strain MKK1, stronger effect = lower value 0.993 | S. cerevisiae deletion strains, locus YOR265W, strain rbl2, stronger effect = lower value 0.98 | S. cerevisiae deletion strains, locus YOR270C, strain vph1, stronger effect = lower value 0.932 | S. cerevisiae deletion strains, locus YOR290C, strain snf2, stronger effect = lower value 0.969 | S. cerevisiae deletion strains, locus YOR316C, strain cot1, stronger effect = lower value 0.986 | S. cerevisiae deletion strains, locus YPL051W, strain arl3, stronger effect = lower value 0.981 | S. cerevisiae deletion strains, locus YPL055C, strain LGE1, stronger effect = lower value 1.04 | S. cerevisiae deletion strains, locus YPL078C, strain atp4, stronger effect = lower value 0.988 | S. cerevisiae deletion strains, locus YPL106C, strain sse1, stronger effect = lower value 0.981 | S. cerevisiae deletion strains, locus YPL240C, strain hsp82, stronger effect = lower value 0.977 | S. cerevisiae deletion strains, locus YPL256C, strain CLN2, stronger effect = lower value 0.99 | S. cerevisiae deletion strains, locus YPR119W, strain clb2, stronger effect = lower value 1.01 | S. cerevisiae deletion strains, locus YPR141C, strain kar3, stronger effect = lower value 1 | S. cerevisiae deletion strains, locus YPR163C, strain tif3, stronger effect = lower value 0.973 | S. cerevisiae deletion strains, locus YPR167C, strain met16, stronger effect = lower value 1.02 | S. cerevisiae deletion strains, strain wtn01, stronger effect = lower value 0.974 | S. cerevisiae strains, strain wild type, stronger effect = lower value 1.02
